Results published in PubChem BioAssay.
Unmarked numbers belong to inactive results. Active and inactive are the calls of the source. No rule for the calls is given here.

Test: inhibitors of Cryptococcus chitosan production, flow cytometry, Cibacron Brilliant Red staining (AID 1347148);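 also: compound exposure lasted three days at 37 degrees C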
Conditions: Cryptococcus neoformans chitosan, active compounds read low; at 10 µM unless noted

Structure (SMILES) | fold fluorescence
CCCCCCCCCCCC[C@H](O)C(=O)O | 5.23
C[C@H](N)C1CCC(C(=O)Nc2ccncc2)CC1 (stereo not given in full) | 2.94 [at 202.1 µM]
CCCCC[C@@H](O)/C=C/[C@H]1[C@@H]2C/C(=C/CCCC(=O)O)C[C@@H]2C[C@@H]1O | 4.8
CC1(COc2ccc(C[C@@H]3SC(=O)NC3=O)cc2)CCCCC1 | 5.39
CCCCCCCCCCCCCCCCCCOC[C@@H](COP(=O)([O-])OCC[N+](C)(C)C)OC(C)=O | 3.94
CCCCCCCCCCCCCCCC(=O)C1=C(O)[C@H](CO)OC1=O | 2.82 [at 135.7 µM] (active)
CCCCCCCCCCCCCCC[C@H](O)[C@@H](CO)NC(=O)CCCCCCC | 6.03
CC(C)[C@@H](O)CC[C@H](C)[C@@H]1CC[C@@H]2[C@H]3CC=C4C[C@H](O)CC[C@@]4(C)[C@@H]3CC[C@]21C | 4.41 [at 124.2 µM]
C[C@@H](/C=C/c1cccc(Oc2ccc(F)cc2)c1)N(O)C(N)=O | 6.07 [at 158.1 µM]
C=CCNC1=C2C[C@H](C)C[C@@H](OC)[C@@H](O)[C@H](C)/C=C(\C)[C@@H](OC(N)=O)[C@H](OC)/C=C\C=C(/C)C(=O)NC(=CC1=O)C2=O | 7.27 [at 85.4 µM]
CCCCCCOC(=O)C1(O)CC2OC1(C)n1c3ccccc3c3c4c(c5c6ccccc6n2c5c31)C(=O)NC4 (stereo not given) | 4.72 [at 9.3 µM]
C=C1O[C@](CO)(n2cnc3c(N)ncnc32)[C@@H](O)[C@H]1O | 10.1 [at 179 µM]
C1CCC[C@H]2CCCN3CC[C@@H](CCCCCC[C@@H]4CCCN5CC[C@@H](CC1)O[C@@H]45)O[C@@H]23 | 6.06 [at 11.2 µM]
C[C@@](O)(C(=O)Nc1ccc(S(=O)(=O)c2ccccc2)cc1)C(F)(F)F | 5.17 [at 133.9 µM]
CCCCCCCCCCCCCCCCCCOC[C@@H](COP(=O)([O-])OCC[N+](C)(C)C)OC | 5.31
CCCCCCCC/C=C\CCCCCCCCOC[C@@H](COP(=O)([O-])OCC[N+](C)(C)C)OC(C)=O | 3.92
CC(=O)OCO[C@H](c1ccc2ccccc2c1)P(=O)(OCOC(C)=O)OCOC(C)=O | 4.04 [at 110 µM]
CNC(=O)[C@@H]1O[C@H](n2cnc3c(NCc4cccc(I)c4)ncnc32)C(O)[C@@H]1O (stereo not given in full) | 4.36 [at 98 µM]
N#Cc1cc2c(OC[C@@H](O)CN3CCN(C(c4ccccc4)c4ccccc4)CC3)cccc2[nH]1 | 3.58 [at 107.2 µM]
COC(=O)[C@H]1[C@@H]2C[C@@H]3c4[nH]c5ccccc5c4CCN3C[C@H]2CC[C@H]1O | 3.91 [at 141.1 µM]
COc1ccc(CCN(C)CCC[C@@](C#N)(c2cc(OC)c(OC)c(OC)c2)C(C)C)cc1OC | 4.22 [at 103.2 µM]
O=C(O)CCC/C=C\C[C@@H]1C(=O)C[C@H](O)[C@H]1/C=C/[C@H](O)CCc1ccccc1 | 4.52
CCCCC[C@@H](O)/C=C/[C@H]1[C@H](C/C=C\CCCC(=O)O)[C@@H](O)C[C@@H]1O | 4.53
C=C[C@@H]1CN2CCC1C[C@H]2[C@H](O)c1ccnc2ccc(OC)cc12 (stereo not given in full) | 3.61 [at 154.1 µM]
CCCCCCCCCCCCCCCCOC[C@@H](COP(=O)([O-])OCC[N+](C)(C)C)OC | 4.86
C=C1/C(=C\C=C2/CCC[C@]3(C)[C@@H]2CC[C@H]3[C@@H](C)CCCC(C)(C)O)C[C@H](O)C[C@H]1O | 7.1
C=C(C)[C@H]1CC[C@@]2(C(=O)O)CC[C@@]3(C)[C@@H](CC[C@H]4[C@]5(C)CC[C@@H](O)C(C)(C)[C@H]5CC[C@@]43C)[C@H]12 | 3.34 [at 109.5 µM]
O=C(NC[C@H]1CCCCN1)c1cc(OCC(F)(F)F)ccc1OCC(F)(F)F | 6.98 [at 120.7 µM]
CCCCC/C=C\C/C=C\C/C=C\C/C=C\CCCC(=O)O[C@@H](COCCCCCCCCCCCCCCCC)COP(=O)([O-])OCC[N+](C)(C)C | 5.54
CN(C)C[C@H](O)Cn1c2ccc(Br)cc2c2cc(Br)ccc21 | 6.53 [at 117.3 µM]
